{"source": "PubChem BioAssay (NCATS)", "note": "Where “and” joins values, the source holds several entries; their conditions need not be identical. Equal values may be shown once. Results filed as inconclusive are left out. Calls of active or inactive are those of the source. Calls follow the shape of the dose curve; as a rule, active = well fitted activation curve with a large enough effect; inconclusive = small, poorly fitted or top-dose-only effect; inactive = no such curve, though single readings can be large or run the other way. Potency is read from the fitted curve at half-maximal effect.", "data": [{"target": "Cellular tumor antigen p53 (Homo sapiens) (UniProt P04637)", "sequence (P04637 whole entry, looked up)": "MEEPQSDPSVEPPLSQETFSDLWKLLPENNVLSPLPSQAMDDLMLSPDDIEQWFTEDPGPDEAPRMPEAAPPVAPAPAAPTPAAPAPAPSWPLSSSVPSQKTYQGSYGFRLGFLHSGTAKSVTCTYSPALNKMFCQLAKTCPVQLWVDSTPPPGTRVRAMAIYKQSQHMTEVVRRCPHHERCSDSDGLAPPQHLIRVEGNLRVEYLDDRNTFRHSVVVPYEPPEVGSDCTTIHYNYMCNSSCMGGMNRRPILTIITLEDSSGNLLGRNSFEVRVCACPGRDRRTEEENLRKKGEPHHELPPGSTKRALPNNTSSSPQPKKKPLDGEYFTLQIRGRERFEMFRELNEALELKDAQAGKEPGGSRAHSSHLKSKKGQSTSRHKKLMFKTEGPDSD", "experiment": "Primary qHTS for small molecule compounds that upregulate eGFP-tagged delta133p53alpha (in N-terminal) cells. (AID 2060322); also: nearly all actives have a fitted effect of over 75% in size;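 as to activation: cells pre-induced with doxycycline then dosed without doxycycline; series mostly up to about 56 µM; 0% = DMSO vehicle and 100% = reference activator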", "settings": "NCI-H358 eGFP-delta133p53alpha fluorescence, 24 h; activation: active compounds read high", "summary_of_the_method": "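NCI-H358 cells pre-induced 24 h with 10 ng/ml doxycycline for eGFP-delta133p53alpha, plated dox-free and exposed 24 h at 37C to titrated compounds. Fixed, Hoechst-stained; gated GFP peak intensity by laser scanning cytometry, normalized to DMSO (0%) and 57.5 uM 5-azacytidine (100%).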", "values": [{"molecule": "O=C(OCC1(COC(=O)c2cccnc2)CCCC(COC(=O)c2cccnc2)(COC(=O)c2cccnc2)C1O)c1cccnc1", "activation": "-11.7% (inactive)"}, {"molecule": "Cc1cc(C)c2nc(-c3ccccn3)cc(C(=O)Nc3ccc(S(=O)(=O)Nc4onc(C)c4C)cc3)c2c1", "activation": "8.11% (inactive)"}, {"molecule": "CCCC(=O)c1cc(O)c(O)cc1O", "activation": "-37.9% (inactive)"}, {"molecule": "CC(=O)OC[C@H]1O[C@@](COC(C)=O)(O[C@H]2O[C@H](COC(C)=O)[C@@H](OC(C)=O)[C@H](OC(C)=O)[C@H]2OC(C)=O)[C@@H](OC(C)=O)[C@@H]1OC(C)=O", "activation": "10.7% (inactive)"}, {"molecule": "COc1cc(/C=C/C(N)=O)cc(OC)c1OC", "activation": "-18.6% (inactive)"}, {"molecule": "CC(=O)[C@H]1CC[C@H]2[C@@H]3C[C@H](C)C4=CC(=O)CC[C@]4(C)[C@H]3[C@@H](O)C[C@]12C", "activation": "-15.9% (inactive)"}, {"molecule": "CC(=O)O[C@H]1CC[C@@]2(C)C(=CC[C@@H]3[C@@H]2CC[C@]2(C)C(C(C)=O)=CC[C@@H]32)C1", "activation": "4.18% (inactive)"}, {"molecule": "N#C/C(=C1\\SCC(c2ccccc2Cl)S1)n1ccnc1", "note": "(stereo not given)", "activation": "5.08% (inactive)"}, {"molecule": "CC(=O)O[C@]1(C(C)=O)CC[C@@H]2[C@@H]3C[C@H](C)C4=CC(=O)CC[C@]4(C)[C@H]3CC[C@@]21C", "activation": "17.1% (inactive)"}, {"molecule": "CC(O)Cn1cnc2c1c(=O)n(C)c(=O)n2C", "note": "(stereo not given)", "activation": "26.6% (inactive)"}, {"molecule": "CCCCC(CC)CN=C(N)NC(N)=NCCCCCCN=C(N)NC(N)=NCC(CC)CCCC", "note": "(stereo not given)", "Potency": "13.8 µM (active)"}, {"molecule": "CN[C@@H]1[C@H](O)[C@H](NC)[C@H]2O[C@@]3(O)C(=O)C[C@@H](C)O[C@H]3O[C@@H]2[C@H]1O", "activation": "27.7% (inactive)"}, {"molecule": "Cc1ccc(-c2ccccc2C#N)cc1", "activation": "-11.9% (inactive)"}, {"molecule": "CCCCCCn1c(=O)c2c(ncn2C)n(C)c1=O", "activation": "-5.08% (inactive)"}, {"molecule": "CCc1c(C(=O)Nc2cc(S(=O)(=O)N(CC)CC)ccc2O)[nH]c(C)c1C(C)=O", "activation": "-38% (inactive)"}, {"molecule": "CC(C)(C)CC(C)(C)c1ccc(O)c(-n2nc3ccccc3n2)c1", "activation": "-0.565% (inactive)"}, {"molecule": "O=C(O)C(=O)Nc1cccc(C2=NN=N[N]2)c1", "activation": "19.6% (inactive)"}, {"molecule": "Nc1c2c(nc3c1CCC3)CCCC2", "activation": "-11.7% (inactive)"}, {"molecule": "NS(=O)(=O)c1cc2c(cc1Cl)NC(CC1CCCC1)NS2(=O)=O", "note": "(stereo not given)", "activation": "11.9% (inactive)"}, {"molecule": "CC(C)OC(=O)OCOP(=O)(CO[C@H](C)Cn1cnc2c(N)ncnc21)OCOC(=O)OC(C)C", "activation": "-1.51% (inactive) and -14.1% (inactive)"}, {"molecule": "CN(C)CCCSc1ccccc1NC(=O)/C=C/c1ccccc1", "activation": "-10% (inactive)"}, {"molecule": "Cc1ncc([N+](=O)[O-])n1C", "activation": "-0.565% (inactive)"}, {"molecule": "COc1ccc2cc(CCC(C)=O)ccc2c1", "activation": "-16.4% (inactive)"}, {"molecule": "CC1(C)CCC[C@@]2(C)[C@@H]1CC[C@@]1(C)OC(=O)C[C@H]21", "activation": "-11.9% (inactive)"}, {"molecule": "O=C(Nc1cccc2c(=O)cc(-c3nn[nH]n3)oc12)c1ccc(OCCCCc2ccccc2)cc1", "activation": "-4.79% (inactive)"}, {"molecule": "CN(C)CCOc1ccc(-c2nc(-c3ccc4c(c3)CCC4=NO)c(-c3ccncc3)[nH]2)cc1", "activation": "-18.7% (inactive)"}, {"molecule": "CCOC(=O)c1ccc(N)cc1", "activation": "8.37% (inactive)"}, {"molecule": "CCn1c(=O)c2c(nc(C=Cc3ccc(OC)c(OC)c3)n2C)n(CC)c1=O", "activation": "-8.1% (inactive)"}, {"molecule": "C[C@@H](CN(C)C)CN1c2ccccc2Sc2ccccc21", "activation": "-15.1% (inactive)"}, {"molecule": "CCN(CC)C(=O)C1CN2CCc3cc(OC)c(OC)cc3C2CC1OC(C)=O", "note": "(stereo not given)", "activation": "-9.21% (inactive)"}, {"molecule": "OC[C@H]1O[C@@H](Oc2cc(O)cc(C=Cc3ccc(O)cc3)c2)[C@H](O)[C@@H](O)[C@H]1O", "activation": "9.98% (inactive)"}, {"molecule": "O=C(O)C(Cc1cc(I)c(O)c(I)c1)c1ccccc1", "note": "(stereo not given)", "activation": "-19.8% (inactive)"}, {"molecule": "CCN1CCCC1=O", "activation": "10.7% (inactive)"}, {"molecule": "CC(=O)ON=C1C(c2c(O)[nH]c3cc(Br)ccc23)=Nc2ccccc21", "activation": "53.3% (inactive)"}, {"molecule": "O=C(CCCCC(=O)Nc1c(I)cc(I)c(C(=O)O)c1I)Nc1c(I)cc(I)c(C(=O)O)c1I", "activation": "2.82% (inactive)"}, {"molecule": "CO[C@H]1C=CC=C(C)C(=O)NC2=CC(=O)C(NCCN(C)C)=C(C[C@@H](C)C[C@H](OC)[C@@H](O)[C@@H](C)C=C(C)[C@@H]1OC(N)=O)C2=O", "activation": "14.6% (inactive)"}, {"molecule": "O=C(O)c1ccccn1", "activation": "17.6% (inactive)"}, {"molecule": "CC(C)c1cc2c(cc1S(=O)(=O)O)[C@@]1(C)CCC[C@@](C)(C(=O)O)[C@@H]1CC2", "activation": "-22% (inactive)"}, {"molecule": "CCCCOc1ccc(OCCCN2CCOCC2)cc1", "activation": "22.6% (inactive)"}, {"molecule": "O[C@@H]1CO[C@H]2[C@@H]1OC[C@@H]2O", "activation": "-14.2% (inactive)"}]}]}
